The panel holds about 83,000 compounds, 20% with a hit somewhere; the sample as a whole holds those more often.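 Single-dose data. Exposure time 48 hours. Values below 10 considered active.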 A number with no mark means an inactive call. The source made the active and inactive calls.
Tested on: SK-MEL-2 melanoma
Assay: NCI-60 one-dose screen, 48 h (100 = growth as untreated, 0 = no growth, -100 = all killed)
Conditions: 10 µM unless noted

In the case of `C=C(C)[C@@H]1CC[C@]2(C(N)=O)CC[C@]3(C)[C@H](CC[C@@H]4[C@@]5(C)CC[C@H](O)C(C)(C)[C@@H]5CC[C@]43C)[C@@H]12`, the growth is reported as -31.2% [100 µM] (active).
`CC1(C)[C@@H](NOCCCN)CC[C@]2(C)[C@H]3C(=O)C=C4[C@@H]5C[C@](C)(C(=O)O)CC[C@]5(C)CC[C@@]4(C)[C@]3(C)CC[C@@H]12` was tested, and the growth was -63.8% [100 µM] (active).
`O=C1C(Cl)=C(Nc2ccc3cn[nH]c3c2)C(=O)c2ccccc21` was tested, and the growth was -28.6% (active).
`CC(C)c1ccc(C(=O)Nc2sc3c(c2C#N)CCC(=O)C3)cc1` was tested, and the growth was -20.1% (active).
`O=C(C[n+]1ccn(CC(OCc2ccc(Cl)cc2Cl)c2ccc(Cl)cc2Cl)c1)c1ccc(F)cc1` (configuration not stated) was tested, and the growth was -88% (active).
In the case of `O=C(NCCCNC(=O)OCc1ccc2c(Br)cc(Br)c(O)c2n1)OCc1ccc2c(Br)cc(Br)c(O)c2n1`, the growth is reported as -6.76% (active).
`Cc1cccc(C[C@H](NC(=O)Nc2ccc(Cl)cc2F)C(=O)N[C@@H]2C(=O)N3C[C@H](O)C[C@H]3C(=O)N3CCCC[C@H]3C(=O)N[C@@H](C)C(=O)N3C[C@H](C)C[C@H]3C(=O)O[C@H]2C)c1` was tested, and the growth was 0.151% (active).
For `CCN(CC)CCCC(C)Nc1ccnc2cc(Cl)c(SCc3ccccc3)cc12` (configuration not stated), the growth was -71.1% (active).

Going from `CCN1CCN(CC(=O)Nc2nc3ccc(NCc4ccc(Cl)cc4)cc3s2)CC1` to `O=c1[nH]c(CN2CCN(c3cccc(Cl)c3)CC2)nc2cc(Cl)ccc12`, the growth falls from 86.4% to 46.7%.

Going from `COc1cc(C)cc2oc3oc(=O)c(C(=O)c4cc5cc(Br)ccc5o4)cc3c(=O)c12` to `COc1cc2c(O)n(CCCN3CCOCC3)c3c4cnc5cccc(c(=O)c3c2cc1OC)c54`, the growth falls from 114% to 45.6%.

Compared with `O=S(=O)(NCCCNc1nccc(-c2c(-c3cccc(F)c3)nc3occn23)n1)c1cccc2ccccc12`, `O=C(Nc1cccc2ccccc12)c1cc2ccccc2cc1O` is lower in growth: 47.3% for the first, 20.9% for the second.

Compared with `CCOC(=O)c1sc2nc(-c3cc(OC)c(OC)c(OC)c3)nc(N3CCOCC3)c2c1C`, `COc1ccc(N(c2nc(-c3ccc([N+](=O)[O-])cc3)cs2)C(C)C)cc1` is higher in growth: 28.1% for the first, 92.1% for the second.

Compared with `Cc1cc(C)c(S(=O)(=O)/N=c2/n(-c3ccccc3)nc3n2CCN3C2=NCCN2)c(C)c1`, `COc1cc(Cl)cc(-c2nn(C(=O)NS(=O)(=O)c3ccccc3)cc2-c2ccncc2)c1` is lower in growth: 104% for the first, 98.7% for the second.

First: Cc1ccc(S(=O)(=O)N/N=C2\CC3CCC2(C)C3(C)C)cc1 (configuration not stated)
Second: Cc1ccc(C2=C/C(=C/c3ccc(Br)cc3)C(=O)N2CCc2ccc(S(N)(=O)=O)cc2)cc1
The growth of the first is lower: 76.8% for the first, 98.6% for the second.

First: N#C/C(C(=O)c1ccccc1)=C1/C(=O)Nc2ccccc21
Second: Cc1ccc2c(c1)/C(=N\N=C/c1cn(C(C)C)c3ccccc13)C(=O)N2
The growth of the first is higher: 106% for the first, 81.2% for the second.

Compared with `CCc1ccc(C2=C/C(=C/c3ccccc3)C(=O)N2CCc2ccc(S(N)(=O)=O)cc2)cc1`, `NS(=O)(=O)c1ccc(CCN2C(=O)/C(=C\c3ccccc3)C=C2c2ccc(Cl)cc2)cc1` is lower in growth: 104% for the first, 102% for the second.

Going from `CC(C)C1=NOC(=O)C1=Cc1cn(-c2ccco2)nc1-c1ccccc1` to `COc1ccc(/C=C2\N=C(Nc3ccccc3)N(NC(=O)c3ccccn3)C2=O)cc1`, the growth falls from 113% to 102%.

Compared with `CCOc1cccc2c(NC(C)CCCN(CC)CC)c(C)cnc12` (configuration not stated), `CCN(CCO)CCC(=O)c1ccc([N+](=O)[O-])cc1` is higher in growth: 105% for the first, 107% for the second.

Compared with `Cc1cc(C)nc(SCC(=O)Nc2cccc(N=Cc3ccccc3O)c2)n1`, `O=C(Nc1cccc(C2=NCCN2)c1)c1cccc(C(=O)Nc2cccc(C3=NCCN3)c2)c1` is lower in growth: 114% for the first, 103% for the second.

Going from `CSc1nc2c(c(=O)n1C)C1(C(=O)N(Cc3ccccc3)c3ccccc31)c1c(nc(SC)n(C)c1=O)N2` to `Nc1nnc(CSc2nnc3n(Cc4ccccc4)c(=O)c4c5c(sc4n23)CCCC5)s1`, the growth rises from 80.8% to 109%.

Going from `O=C1COCCN1c1ccc(NCc2cn(Cc3ccc(F)cc3)c3ccccc23)cc1` to `CCn1cc(-c2[nH]c(=S)ncc2-c2ccc(Cl)cc2)c(-c2ccc(Br)cc2)n1`, the growth rises from 56.7% to 72%.

Work on `O=C(NCCCNC(=O)OCc1ccc2cccc(O)c2n1)OCc1ccc2cccc(O)c2n1` yielded a growth of 71.3%.

Compared with `C=C(C)[C@@H]1CC[C@]2(COCCC#N)CC[C@]3(C)[C@H](CC[C@@H]4[C@@](C)(CCCNCCC#N)[C@H](C(=C)C)CC[C@]43C)[C@@H]12`, `CC(C)[C@H]1CCC2=C3CC[C@]45OC(=O)[C@@]6(CCC(C)(C)C[C@H]64)CC[C@@]5(C)[C@]3(C)CC[C@@]21C` is higher in growth: 10% [100 µM] for the first, 74.9% [100 µM] for the second.

Reference: PubChem BioAssay (NCI)
